Bioassay records: PubChem BioAssay, National Center for Advancing Translational Sciences (NCATS)
Vaccinia Venus: qHTS for Stage-Specific Inhibitors of Vaccinia Orthopoxvirus: Venus Reporter Primary qHTS; Vaccinia virus Venus reporter expression, fluorescence; Potency, µM (doses to about 36.5 µM), without a hit: at the top dose activity change, negative = inhibition, actives largely listed as inhibitors; hit rate 0.46% among 330,000; calls by dose curve; tested in A549 cells; note: potency is the fitted concentration of half-maximal effect; nearly all actives have a fitted effect of over 30% in size
VACV mCherry inh: qHTS for Stage-Specific Inhibitors of Vaccinia Orthopoxvirus: mCherry Reporter Primary qHTS | Vaccinia virus mCherry reporter infection, fluorescence | Potency, µM (top dose mostly 36.5 µM), for the others: top-dose activity change, negative = inhibition, most hits filed as inhibitors | hit rate 0.63% among 310,000 | AID 720579, 2013; calls by dose curve; tested in A549 cells; note: potency is the fitted concentration of half-maximal effect; nearly all actives have a fitted effect of over 35% in size
FMDV inh: High Throughput Screening for Foot and Mouth Disease Virus Antivirals; Potency, µM (series often up to 57.9 µM), inactives show top-dose activity change, negative = inhibition, hits mostly inhibitors; hit rate 1.2% among 410,000; FMDV antiviral cell-based qHTS; calls by dose curve; tested in HEK293T cells; note: read-out not given here; potency is the fitted concentration of half-maximal effect; nearly all actives have a fitted effect of over 45% in size
HCMV antiviral: qHTS Assay for inhibitors of the human cytomegalovirus (HCMV); activity change, negative = inhibition, % at 57.5 µM; AID 1259415, 2018; HFF cells, HCMV-luciferase reporter, 72 h; active compounds read low; hit rate 4.5% among 410,000; in the data active = activity change below about -60%; inconclusive = no clear call, values can overlap the other calls; inactive = above about -39%
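Luciferase read-out from HCMV-luciferase-infected HFFs (MOI 1 PFU/cell) 72 h post infection at 37C; compounds added after 16 h cell attachment; activity normalized between buffer-only basal and Salinomycin (10uM) inhibitor controls.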
Lassa entry inh: qHTS for Inhibitors of binding or entry into cells for Lassa Virus; Potency, µM (doses to about 37.9 µM), inactives show at the highest dose activity change, negative = inhibition, actives largely listed as inhibitors; Lassa virus pseudotype entry inhibition, cell reporter; hit rate 1.2% among 300,000; calls by dose curve; tested in HEK293 cells; note: potency is the fitted concentration of half-maximal effect; nearly all actives have a fitted effect of over 50% in size
MARV entry inh: qHTS for inhibitors of binding or entry into cells for Marburg Virus | Marburg virus pseudotyped entry inhibition, cell reporter | Potency, µM (series often up to 37.8 µM), for the others: at the top dose activity change, negative = inhibition, hits mostly inhibitors | hit rate 1.8% among 300,000; calls by dose curve; tested in HEK293 cells; note: potency is the fitted concentration of half-maximal effect
Numbers without * were called inactive; i = inactive; ? = inconclusive; . = no result given; [ ] = dose if it differs, or a comment. A selection: hits, their analogues and other compounds. The true share with any hit is near 6.5%. % is set by controls: 0 for no effect and ±100 for the full control effect.

SMILES | Vaccinia Venus | VACV mCherry inh | FMDV inh | HCMV antiviral | Lassa entry inh | MARV entry inh
COc1ccc2[nH]c(=O)c(CN(Cc3cccs3)S(=O)(=O)c3c(C)ccc4nsnc34)cc2c1 | . | . | 19% | -103* | 13µM* | ?
CCOC(=O)c1ccc2c(c1)N(Cc1ccc(F)cc1Cl)C(=O)c1ccccc1S2(=O)=O | -13% | -17% | 2% | 3 | ? | .
CCOc1ccc(CCNC(=O)c2ccc(CNS(=O)(=O)c3ccccc3)cc2)cc1OCC | -19% | -13% | 28µM* | -72* | -16% | ?
O=S1(=O)N[C@@H](Cc2ccccc2)COc2cccc(NCCCN3CCOCC3)c21 | . | . | . | -11 | ? | .
Nc1nc(Cl)cc(Sc2ccc3ccccc3c2)n1 | ? | . | -16% | 13 | 10µM* | -25%
CC1=C(C(=O)OCC2CCCCC2)C(c2ccc(Cl)cc2)CC(=O)N1 (configuration not stated) | -8% | -19% | ? | ? | -8%[46.1 µM] | ?
C/C=C/c1ccc(OCC(=O)Nc2ccncc2)c(OC)c1 | . | . | -7% | -83* | . | .
CN1CCN(CCCNC(=O)c2ccc(/C=C3\Sc4ccccc4N(Cc4ccc(F)cc4)C3=O)cc2)CC1 | . | . | 19% | -67* | . | .
CC1CCCC(C)N1/N=C/c1c[nH]c2ccc(Br)cc12 (configuration not stated) | ? | ? | -9% | -78* | -9% | ?
COC(=O)N1[C@H]2CC[C@@]3(C)CC(=O)C[C@]1(C)C3c1ccccc12 | . | . | . | . | . | -10%[14.2 µM]
C/C(=N\NC(=S)NC1CCCCC1)c1c(F)cccc1F | -15% | -3% | -12% | -79* | ? | ?
CCCCc1cc(=O)oc2cc(OCC(=O)N3CCOCC3)ccc12 | 7% | -6% | -5% | -81* | -1%[46.1 µM] | 12%[46.1 µM]
Cc1ccc(NC(=O)c2ccc([N+](=O)[O-])s2)cc1S(=O)(=O)N1CCOCC1 | ? | ? | ? | -94* | ? | ?
COc1ccc(OCC(=O)Nc2ccc(S(=O)(=O)N3CCOCC3)cc2)cc1 | -13% | i | -11% | 5 | -12% | ?
O=C1NC(=O)N(c2ccccc2)C1=O | 5% | -12% | -8% | -8 | -15%[46.1 µM] | 12%[46.1 µM]
O=C(C[N+]1(CCO)CCOCC1)c1ccc(F)c2ccccc12 | -30% | ? | . | . | . | .
COc1cc(/C=C(\C#N)C(N)=O)ccc1OS(=O)(=O)c1ccc(C)cc1 | -21% | i | -23% | -32 | -13% | -4%
O=C(Cn1cc(C(=O)C(F)(F)F)c2ccccc21)N1CCCCCC1 | 4% | 2% | 50% | 55 | -18%[46.1 µM] | 10%[46.1 µM]
CCOC(=O)N1CCN(S(=O)(=O)c2ccc(C(=O)NNc3nc4ccc(Cl)cc4s3)cc2)CC1 | ? | ? | ? | . | ? | 18µM*
Cc1ncc2c(c1CNC(=O)c1cncs1)CCN(C(=O)c1ccsc1)C2 | -9% | -14% | -14% | . | . | .
COc1ccc(OC)c2c(C)ccnc12 | -16% | -5% | . | . | . | .
C#CCOCCOCCOCCNc1nc(N2CCN(C(=O)CCCCCCCCCCNC(=O)[C@@H](CCSC)n3cc(CCO)nn3)CC2)nc(N2CCN(C(=O)CCCCCCCCCCNC(=O)[C@H]([C@@H](C)CC)n3cc(CCCCN=C(N)N)nn3)CC2)n1 | 8.9µM* | ? | ? | . | . | .
CCn1c(=O)n(CC)c2cc(N3CCCC3)c(NC(=O)c3cc(Br)ccc3OC)cc21 | . | . | ? | -70* | . | .
Cc1ccc(C2=NC(C)(C)N=C2SCC(=O)Nc2ccc(Cl)cc2)cc1 | ? | ? | 32µM* | -25 | -3% | ?
CC(=O)Nc1cccc(-c2cnc(N)c(C(=O)c3cccnc3)n2)c1 | 10µM* | 13µM* | -4% | . | . | .
SMILES | Vaccinia Venus | VACV mCherry inh | FMDV inh | HCMV antiviral | Lassa entry inh | MARV entry inh
COc1cccc(S(=O)(=O)Nc2ccc(C(=O)Nc3ccncc3)cc2)c1 | -30% | -18% | -6% | -5 | ? | ?
S=C(NCC1CCCO1)Nc1ccc(Nc2ccccc2)cc1 (configuration not stated) | -3% | -10% | -23% | -69* | -15% | -7%[14.2 µM]
O=c1c2ccccc2n(Cc2ccccc2F)c(=O)n1-c1cccc(F)c1 | -10% | -13% | -24% | ? | -11%[46.1 µM] | 27%[46.1 µM]
CCCOc1nc2c(c(=O)n(C)c(=O)n2C)n1C | -6% | -2% | -12% | -17 | 3% | 5%[46.1 µM]
CC1CCCCN1Cc1nc2c(c(=O)n(C)c(=O)n2C)n1Cc1ccc(Br)cc1 (configuration not stated) | -13% | -7% | -22% | -4 | 14%[46.1 µM] | 17%[46.1 µM]
N#Cc1c(-c2ccccc2)no[n+]1[O-] | . | . | . | . | . | 11µM*
CCC(C(=O)Nc1cc(-c2nc3cccnc3s2)ccc1C)c1ccccc1 (configuration not stated) | -6% | -5% | 6% | 49 | -2%[46.1 µM] | .
Cc1cc(=O)n2c3ccccc3n(CC(O)CN3CCOCC3)c2c1C#N (configuration not stated) | -9% | -8% | -24% | -16 | -10%[46.1 µM] | -8%[46.1 µM]
CCc1ccc(CNC(=O)C2CCN(C(=O)c3ccc(-n4ccc5ccccc54)s3)CC2)cc1 | -23% | -18% | -20% | -9 | ? | .
CCCCC(CC)CNC(=O)c1ccc2c(=O)n(CCOC)c(=O)[nH]c2c1 (configuration not stated) | 12% | 1% | ? | ? | ? | 2.8µM*
Cc1cc[n+](C2CCCCC2)c2ccccc12 | -9% | -8% | . | . | . | .
O=C(NCC1(N2CCOCC2)CCCC1)c1cnn(-c2ncc3c(n2)-c2ccccc2CC3)c1C1CC1 | -15% | -19% | 0% | . | . | .
O=C(CNc1cccc(C(F)(F)F)c1)N/N=C/c1cccc(Br)c1 | ? | -24% | -1% | -73* | ? | ?
c1ccc(CNc2nc(-c3cccs3)nc3ccccc23)cc1 | -15% | -15% | ? | -74* | 4% | 7%
CC(=O)c1ccc(Nc2nc(C(N)Cc3ccc(C(F)(F)F)cc3)cs2)cc1 (configuration not stated) | ? | -23% | -23% | -61* | . | .
Cc1c(C(=O)OCc2ccccc2)[nH]c2c1C(=O)CC(c1ccc(N(C)C)cc1)C2 (configuration not stated) | -3%[7.34 µM] | -13%[7.34 µM] | -1% | -3 | 0%[46.1 µM] | 0%[46.1 µM]
Cc1cc(C)c(NC(=O)c2sc3nc(C)cc(C)c3c2NC(=O)c2ccccc2)c(C)c1 | -24% | 0% | -20% | ? | 0%[46.1 µM] | -27%[46.1 µM]
Cc1ccc(N2C(=O)c3ccc(C(=O)N4CCN(c5ccc(C)c(C)c5)CC4)cc3C2=O)cc1 | 0% | i | -16% | -70* | ? | 8%
CCOC(=O)N1CCc2c(sc(NCc3ccc(N(C)C)cc3)c2C(=O)Nc2ccccc2OCC)C1 | -16% | -29% | ? | 18 | ? | .
CN=c1scc(-c2ccccc2F)n1/N=C/c1ccc[nH]1 | 1% | -26% | 126µM* | -99* | ? | 1µM*
Cc1ccc(NC(=O)C2CCN(S(=O)(=O)c3ccc4c(c3)NC(=O)CO4)CC2)cc1 | -20% | -11% | ? | ? | -20%[46.1 µM] | -5%[46.1 µM]
COC(=O)[C@@]1(Sc2ccc(OC)cc2)CC(=O)N[C@@H]1c1ccc(OC(C)C)c(OC)c1 | . | . | . | -5 | . | .
